These results are taken from PubChem BioAssay (NCI).

Compounds without any hit were thinned out: in the full panel of roughly 83,000, 20% have a hit.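 Testing used 96-well plates and a 48-hour single-concentration exposure. Example: -40 means 40% of the starting cells died.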 Active and inactive are the calls of the source. Rule for the calls: active = growth percent below 10; inactive = the rest.

In the assay the test system is MDA-MB-468 breast. Kind of assay: NCI-60 one-dose screen, 48 h (100 = growth as untreated, 0 = no growth, -100 = all killed). The following applies: 10 µM unless noted.
`CCCCCCCCC(=O)OCCCC(CCC(CCC1CCCO1)OC(=O)CCCCCCCC)OC(=O)CCCCCCCC` (stereo not given): the growth was 111% (inactive). Take `Cc1ccc(S(=O)(=O)N2CCc3ccc(O)c4c3C2Cc2cc(Cl)ccc2-4)cc1` (stereo not given): the growth is 53.9% (inactive). As for `CCCNNC(=O)/C=C/c1ccc(CNCCc2c(C)[nH]c3ccccc23)cc1`, the figure is 32.8% [2.5 µM] (inactive); as for `Cc1ccc2c(c1)C(=O)CCS2`, 111% (inactive); as for `Cn1cc(C(=O)NCCC(=N)N)cc1NC(=O)CN=C(N)N`, 96.7% (inactive).
